Most compounds without a hit are left out; they make up all but 8.9% or so of the library.
ALOX12 inhib: 12-hLO (ALOX12) enzyme inhibition. purified 12-hLO, xylenol orange hydroperoxide absorbance. Potency, µM (highest dose often 57.1 µM), without a hit: at the top dose activity change, negative = inhibition, hits mostly inhibitors. 150,000 tested, 0.12% active; further: potency means the concentration at half of the fitted maximal effect; nearly all actives have a fitted effect of over 55% in size
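Hydroperoxide formation by human 12-lipoxygenase from 40 uM arachidonic acid was followed colorimetrically via ferric-xylenol orange complex, using the 573/405 nm absorbance ratio. Enzyme concentration was 150 nM, with 30 min reaction at room temperature.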
IMPase Li inh: cell-permeable IMPase inhibitors with lithium potentiation; 210,000 tested, 0.35% active; AID 1457; CHO-M1 cells, IP1 TR-FRET (IP-One), carbachol + lithium; Potency, µM (top dose mostly 59.4 µM), inactives show at the highest dose activity, negative = IMPase inhibition, most hits filed as inhibitors;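 further: IP1 builds up when IMPase is blocked and the TR-FRET signal falls; potency means the concentration at half of the fitted maximal effect; plate controls were basal vehicle for no effect and high inhibitor control for full effect; nearly all actives have a fitted effect of over 50% in size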
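IP1 accumulation measured by competitive TR-FRET in lysed CHO-M1 cells after 30 min compound exposure at 37C, with a small lithium addition to potentiate weak responses. Hill-equation AC50 from ratio and donor-channel data.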
HPGD block: HPGD (human) dehydrogenase inhibition | AID 894 | P15428 | Potency, µM, inactives show at the top dose activity change, negative = inhibition, most hits filed as inhibitors | 150,000 tested, 4.3% active | purified HPGD, NADH fluorescence kinetic, PGE2 substrate; active means well fitted inhibition curve with a large enough effect, not every such curve was filed as active; inconclusive means small, poorly fitted or top-dose-only effect, or another doubt; inactive means no such curve, though single readings can be large or run the other way; further: potency means the concentration at half of the fitted maximal effect
Target sequence (P15428 whole entry, looked up): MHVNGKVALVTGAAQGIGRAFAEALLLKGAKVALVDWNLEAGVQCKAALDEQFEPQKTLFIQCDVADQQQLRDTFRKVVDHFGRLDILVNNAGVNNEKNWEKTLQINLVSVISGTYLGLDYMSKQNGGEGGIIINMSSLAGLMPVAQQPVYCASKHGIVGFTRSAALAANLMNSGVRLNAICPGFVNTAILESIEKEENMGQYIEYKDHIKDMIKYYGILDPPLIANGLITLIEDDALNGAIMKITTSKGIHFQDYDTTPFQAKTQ
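NADH formation kinetics: reaction with 30 uM PGE2 and 1 mM NAD+ (final), 20 nM enzyme, Tris-HCl pH 8 with Tween 20, after 15 min compound preincubation at room temperature. Fluorescence change, last versus first of five reads.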
IMPase cell inh: IMPase inhibition in cells | P97697 | CHO-M1 cells, IP1 accumulation, HTRF TR-FRET ratio | inhibition (IP1 accumulation), % at 46.1 µM | 120,000 tested, under 10 active | AID 901; active means well fitted curve in the direction sought with a large enough effect in the signal ratio, not every such curve was filed as active; inconclusive means small, poorly fitted or top-dose-only effect, or a change in a side signal; inactive means no such curve, though single readings can be large or run the other way; the % refers to the signal ratio;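 further: cells stimulated with carbachol in lithium chloride buffer; plate controls were DMSO basal wells for no effect and reference inhibitor wells for full effect; higher means more IMPase inhibition seen as more IP1 and lower FRET ratio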
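Elevated IP1 in lysates lowers TR-FRET signal (665/620 ratio and 620 channel reported). Cells were CHO-M1, given carbachol (50 uM as added) plus 50mM LiCl, pH 7.4, 30 min, 37C; compounds titrated up to 46 uM; AC50 by Hill equation.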
NPSR antag: antagonists of human neuropeptide S receptor cAMP signaling | CHO-NPSR cells, cAMP TR-FRET, antagonist mode | Potency, µM (top dose mostly 38.3 µM), for the others: at the highest dose activity change, negative = inhibition, actives largely listed as inhibitors | 220,000 tested, 1% active; further: potency means the concentration at half of the fitted maximal effect; nearly all actives have a fitted effect of over 50% in size
Target sequence (Q6W5P4 whole entry, looked up): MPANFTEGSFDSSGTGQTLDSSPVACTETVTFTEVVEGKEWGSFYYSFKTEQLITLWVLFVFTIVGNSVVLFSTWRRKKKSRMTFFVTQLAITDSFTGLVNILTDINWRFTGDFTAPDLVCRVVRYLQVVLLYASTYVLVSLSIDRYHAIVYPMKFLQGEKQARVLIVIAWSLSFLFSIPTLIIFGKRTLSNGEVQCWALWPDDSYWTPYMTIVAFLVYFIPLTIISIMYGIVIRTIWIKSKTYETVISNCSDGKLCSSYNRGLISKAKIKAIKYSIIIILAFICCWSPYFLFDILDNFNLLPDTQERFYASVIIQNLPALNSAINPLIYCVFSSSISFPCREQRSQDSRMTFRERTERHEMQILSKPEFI
ALDH1A1 inh: ALDH1A1 (human) enzyme inhibition | Purified ALDH1A1, NADH fluorescence, propionaldehyde substrate | 220,000 tested, 7.3% active | Potency, µM (series often up to 75.3 µM), inactives show at the highest dose activity, negative = inhibition, usual class: inhibitors; active means well fitted inhibition curve with a large enough effect, not every such curve was filed as active; inconclusive means small, poorly fitted or top-dose-only effect, or another doubt; inactive means no such curve, though single readings can be large or run the other way;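 further: potency means the concentration at half of the fitted maximal effect; plate controls were no enzyme wells and a reference inhibitor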
* marks the source's active call; other numbers are inactive results; ? = inconclusive; . = no result given; ! = a repeat was not active; [ ] = another dose, or the depositor's remark. Unless noted, the call rests on the fitted dose curve; in most records, active means well fitted curve in the direction sought with a large enough effect; inconclusive means small, poorly fitted or top-dose-only effect, or another doubt; inactive means no such curve, though single readings can be large; an effect the other way counts as inactive or inconclusive. Unless noted, on the % scale 0 is the no-effect control and ±100 the full control effect.

SMILES	ALOX12 inhib	IMPase Li inh	HPGD block	IMPase cell inh	NPSR antag	ALDH1A1 inh
CCC(C)N1C(=O)S/C(=C/c2ccc(N3CCOCC3)cc2C)C1=O (stereo not drawn)	-11%	-4%	-2%	.	-5%	10µM*
CC(C)CSc1n[nH]c(=S)s1	.	2%	.	.	11%	0.63µM*
CCCC(Oc1ccc(Br)cc1)c1nc2c3cc(OC)c(OC)cc3nc(=S)n2[nH]1 (stereo not drawn)	.	8%	.	.	-45%	5%
CC(C)(C)n1nnnc1CN(Cc1ccc(F)cc1)Cc1ccco1	-6%	12%	-1%	9	-20%[46.1 µM]	14µM*
CC1(OC(=O)C2CCCC2)C(=O)C=C2C=C(c3ccsc3)N(Cc3ccco3)C=C2C1=O (stereo not drawn)	-17%[11.4 µM]	8%	-11%	.	-6%	3.5µM*
CN(C)S(=O)(=O)Oc1cccc(C(=O)Nc2ccc(Cl)c(Cl)c2)c1	-27%	19%[38.3 µM]	-14%	-2	-29%[46.1 µM]	13µM*
CCOC(=O)CSc1nc2sc3c(c2c(=O)[nH]1)CCCC3	-9%	-11%[38.3 µM]	16µM*	-1	-24%[46.1 µM]	0%
Nn1c(Cc2cccc3ccccc23)nnc1SCc1ccccc1	2%	3%	13µM*	.	-14%	0%
Cc1ccc(-n2c3c(c(=O)[nH]c2=S)C(C(F)(F)F)(C(F)(F)F)NC(=O)N3)cc1	7%	2%[38.3 µM]	-14%	-4	-10%[46.1 µM]	5%
CC1CCOC2(O1)C(=O)N(CN1CCN(c3ccccc3F)CC1)c1ccccc12 (stereo not drawn)	-5%	-9%[38.3 µM]	-3%	-2	-1%[46.1 µM]	-7%
CCCCC1=CC2=C(c3ccco3)C(=O)C(C)(OC(=O)c3ccc(OC)cc3)C(=O)C2=CN1C1CCCCC1 (stereo not drawn)	-7%[11.4 µM]	5%	?	.	10µM*	1%[13.5 µM]
O=S(=O)(c1ccccc1)c1nc(-c2ccco2)oc1NCCCN1CCOCC1	8%	7%	-24%	3	28%[46.1 µM]	8.9µM*
CCc1cccc(NC(=O)NC2CCCCC2)c1	5%	5%[38.3 µM]	-15%	-10	3%[46.1 µM]	11%
Cc1cc(OCC(=O)N2CCOCC2)cc2oc(=O)c3ccccc3c12	0%	7%	?	3	4%	?
C=CCN1CC(O)=C(c2ccccc2)C1=N	7%	21%[38.3 µM]	-22%	3	-14%[46.1 µM]	14%
CSc1nc(C=Nc2ccccc2Cl)c(O)n1Cc1cccc(Cl)c1	.	.	.	.	-7%	.
Cc1cc(C)cc(-c2nnc(SCC(=O)c3ccc4c(c3)OCCO4)o2)c1	3%	?	-5%	2[0.369 µM]	-8%[46.1 µM]	-2%
NNc1nc(N)c2c(n1)-c1ccccc1CC21CCCC1	-8%	-7%	?	4	-7%	?
CCCCNC(=S)N1CCN(Cc2ccc3c(c2)OCO3)CC1	.	-1%	.	.	8%	?
NC(=O)c1sc(=S)n2c1[nH]c(=O)c1sccc12	.	4%	.	.	-21%	?
CC/C=C\C/C=C\C/C=C\CCCCCCCCCCCC(=O)O	-5%	7%	-18%	.	.	22µM*!
O=C(c1cc2sccc2n1Cc1ccccc1)N1CCc2ccccc21	-12%	13%[38.3 µM]	-11%	13	10µM*	-12%
CCc1nn(CC(=O)Nc2cc(C)ccc2C)c(=N)s1	.	22%	.	.	10%	-3%
CCNc1ncc2nc(-c3ccc(Cl)cc3)c(=O)n(C[C@H]3CCCO3)c2n1	.	10µM*	.	.	.	?
O=C(CSc1nnc(-c2ccccc2)c(-c2ccccc2)n1)NCc1ccco1	-9%	-1%	-24%	.	-28%[46.1 µM]	-8%
SMILES	ALOX12 inhib	IMPase Li inh	HPGD block	IMPase cell inh	NPSR antag	ALDH1A1 inh
CC(C)C[C@@H](CSc1ccc(Br)cc1)N1CCN(C)CCC1=O	.	.	.	.	11%	.
COc1ccc(-c2noc(CN3CCN(c4ccccc4F)CC3)n2)cc1OC	-10%	10%[38.3 µM]	-13%	8	-22%[46.1 µM]	?
O=C(Cc1ccccc1)N1CCN(S(=O)(=O)c2cccc([N+](=O)[O-])c2)CC1	.	6%	.	.	-7%	?
O=C(O)/C=C/C(=O)Nc1ccc2c(c1)C(=O)c1ccccc1C2=O	.	.	.	.	4%	.
CCCn1c(N2CCN(CC(=O)c3c(C)n(C)c4ccccc34)CC2)nc2c1c(=O)[nH]c(=O)n2C	7%	19%[38.3 µM]	-3%	8	-16%[46.1 µM]	?
Cc1ccc(C)c(NC(=S)NNC(=O)c2csc3c2CCC(C)C3)c1 (stereo not drawn)	?	-3%[38.3 µM]	-10%	-6	-8%[46.1 µM]	10µM*
Cc1ccc(NC(=O)CSc2nccn2Cc2ccccc2)cc1C	-20%	.	.	1	-19%[46.1 µM]	-2%
CCOC(=O)c1ccccc1Nc1cc(C)nc2nc(C)nn12	-4%	2%	2.2µM*	-5	-6%[46.1 µM]	5%
O=C(NCc1cccs1)c1ccc(Cl)c(S(=O)(=O)N2CCCC2)c1	.	0%	.	.	-14%	6%
CC(C)CNC(=O)CSc1ccc(Cl)cc1	-1%	17%[38.3 µM]	16µM*	-7	-3%[46.1 µM]	5%
COC(=O)[C@H](Cc1ccccc1)NC(=O)N1CCCCC1	.	.	.	.	13%	.
O=C(NNC(=S)Nc1ccc(Cl)cc1Cl)c1ccc(N2CCOCC2)c([N+](=O)[O-])c1	-14%	21%	?	7	-17%	0.45µM*
C=CCOc1ccc(C2c3c(oc4ccc(C)cc4c3=O)C(=O)N2CCCN2CCOCC2)cc1 (stereo not drawn)	.	.	.	0	.	.
Cc1n[nH]c(=S)n1/N=C/c1ccc(OCc2ccc(Cl)cc2)cc1	?	9%[38.3 µM]	7.9µM*	7	-30%[46.1 µM]	0%
Cc1cc(N2CCOCC2)ccc1/C=C1\SC(=O)N(C(C)C)C1=O	2%	11%[38.3 µM]	-17%	3	-18%[46.1 µM]	5µM*
O=C(CNC(=S)N(Cc1ccccc1F)C1CCCCC1)NCCCN1CCOCC1	.	-6%	.	.	2%	?
COc1ccccc1-c1nc(C#N)c(N2CCC(Cc3ccccc3)CC2)o1	1%	31%[38.3 µM]	?	-4[1.84 µM]	?	?
S=C(Nc1ccc(Cl)cc1)Nc1ccc2cn[nH]c2c1	.	2%	.	.	-3%	25µM*
CCOc1cc(NC(=O)C2CCCCC2)c(OCC)cc1NC(=O)c1ccco1	0%	5%[38.3 µM]	-16%	3	0%[46.1 µM]	-1%
O=[N+]([O-])c1cc(Br)c(O)c(/C=N/Nc2nnnn2-c2cccc3ccccc23)c1	?	21%[38.3 µM]	?	2	?	18µM*
Cc1ccc(N(CCCCN2C(=O)c3ccccc3C2=O)C(=O)c2cccc([N+](=O)[O-])c2)cc1	-2%	23%[38.3 µM]	-8%	6	?	?
O=C(NC(c1ccccc1)c1ccccn1)c1cccc([N+](=O)[O-])c1 (stereo not drawn)	.	7%	.	.	-25%	14µM*
COc1ccc(OC)c(/C=c2\sc3nc(-c4cccs4)nn3c2=O)c1	-1%	13%[38.3 µM]	-22%	-7[1.84 µM]	-12%[46.1 µM]	7%
COc1ccccc1NC(=O)c1ccc(NC(=O)Cc2n[nH]c(=O)c3ccccc23)cc1	.	.	.	.	23%	-14%

Bioassay records deposited in PubChem by National Center for Advancing Translational Sciences (NCATS).
